A selection: hits, their analogues and other compounds. The true share with any hit is near 3.4%.
esBAF inh: Bmi1 luciferase reporter increase in mESCs, primary screen, esBAF inhibitor project, mouse ES cells, Bmi1 luciferase knock-in, single point. 24 h; 100% = twice the neutral-well signal. reporter increase, % at 12.5 µM. 2% of 350,000 active; in the data active = activation above about 40%; inconclusive = no clear call, values can overlap the other calls;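 also: a rise in the Bmi1 reporter signal indicates esBAF inhibition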
HSF-1 act: HSF-1 activators, primary screen, NIH3T3-HGL cells, MG132 stress, luminescence, single point | NIH3T3-HGL HSF-1 luciferase reporter, 8 h; 100% = twice DMSO control signal | activation, % at 9 µM | 1.7% of 300,000 active | AID 504408, 2011;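 active = mean replicate activation of at least 50% with a set share of replicates each reaching 50%; inconclusive = only one of those two conditions met; inactive = mean below 50% and too few replicates reaching it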
HSF1 inhib: HSF1 inhibitors in luciferase reporter cells, primary screen, cell-based, NIH3T3, luminescence; activity change, negative = inhibition, % at 7.5 µM (by protocol); NIH3T3-HGL HSE-luciferase, MG132-induced, luminescence 8 h; active compounds read low; 0.77% of 300,000 active;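 active = more than half of replicate wells show activity change below -50%, luminescence cut by over half; inconclusive = some wells, but at most half, below -50%; inactive = no replicate well below -50%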;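 also: luciferase reports HSF-1 transcriptional activity via heat shock element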
Vif imaging: HIV Vif self-association inhibitors, primary screen, imaging, HEK293T, single point; 0.35% of 340,000 active; inhibition, % at 7.49 µM; HEK293T cells, Vif self-association by quenched fluorescence, 24 h; in the data active = inhibition above about 50%, passing the limit was not always enough; inconclusive = no clear call, values can overlap the other calls; inactive = below about 31%
Hits are given with their value; - = inactive; ? = inconclusive; . = no result given.

SMILES	esBAF inh	HSF-1 act	HSF1 inhib	Vif imaging
CCOc1cccc(C(=O)Nc2ccc3oc(Cc4ccc(Cl)cc4)nc3c2)c1	-	-	-	56.4
O=C(c1cc(-c2ccncc2)nc2ccccc12)N1CCN(Cc2ccccc2)CC1	-	.	.	51
Cc1ccc(CNC(=O)c2cn(C3CCCCC3)c(=O)c3c2c2ccccc2n3C)o1	.	79	-	-
C[C@H](CO)N1C[C@H](C)[C@H](CN(C)C(=O)CCC(F)(F)F)OCCCC[C@H](C)Oc2ccc(NC(=O)CCC(F)(F)F)cc2C1=O	-	.	.	.
COc1ccc(N2CCN(C(=O)Cc3csc(NC(=O)Nc4ccccc4OC)n3)CC2)cc1	-	-	-	-
O=C(Cn1nc2ccccc2n1)N/N=C/c1cc([N+](=O)[O-])ccc1O	-	-	-53	-
CCC(=O)n1nc(-c2ccc(Cl)cc2)nc1SC	71	-	-	53
COc1ccc(-c2ccc([C@H]3[C@@H](CO)N4CCCCN(C(=O)c5ccc6c(c5)OCO6)C[C@H]34)cc2)cc1	-	.	.	.
C/C(=N\Nc1nncc2ccccc12)c1ccc(O)cc1	-	-	-	-
Cc1ccc(CSc2nnc(-c3cccc4ccccc34)o2)cc1	-	.	.	-
C[C@@H]1CN([C@@H](C)CO)C(=O)c2cccc(NS(=O)(=O)c3cccs3)c2O[C@@H]1CN(C)Cc1ccncc1	-	.	.	.
O=C(NCCc1ccccn1)c1ccc2nc(Cc3ccccc3F)oc2c1	72	-	-	-
C[C@@H]1CCCCO[C@H](CN(C)C)[C@H](C)CN([C@@H](C)CO)C(=O)c2cc(NC(=O)c3ccncc3)ccc2O1	-	.	.	.
COc1ccc(N=Nc2c(N)nn(C)c2N)cc1	44.5	.	.	-
NC(=O)C1CCN(c2nc(-c3cccs3)cs2)CC1	47.3	.	.	-
COc1ccc(NC(=O)c2ccc(OCC3CCCO3)cc2)cc1Cl (configuration not stated)	42	.	.	-
C=C1CCC[C@]2(C)C[C@H]3OC(=O)C(CNC(C)CC)[C@H]3CC12 (some centres not stated)	-	-	-	-
Cc1ccc(S(=O)(=O)N(C)C[C@H]2OCCCC[C@H](C)Oc3ccc(NC(=O)Nc4c(C)noc4C)cc3C(=O)N([C@@H](C)CO)C[C@@H]2C)cc1	-	.	.	.
CN(C)C(=O)C[C@H]1C=C[C@H](NC(=O)C2CCC2)[C@@H](CO)O1	-	.	.	.
CC(CCc1ccccc1)NC(=O)COC(=O)c1ccc([N+](=O)[O-])cc1 (configuration not stated)	-	-	-	-
Cc1cc(-c2nnc(SCC(=O)Nc3ccccc3F)n2N)n[nH]1	-	-	-	-
COc1ccc(NC(=O)c2oc3ccccc3c2NC(=O)C2CCCO2)cc1OC (configuration not stated)	63	-	-	-
COc1cccc(-c2nc(-c3ccccn3)no2)c1OC	43	-	-	-
NC(=O)c1cc([N+](=O)[O-])ccc1NCc1cccc2ccccc12	-	.	.	-
COCc1nnc(NC(=O)c2ccco2)s1	45	-	-	-
SMILES	esBAF inh	HSF-1 act	HSF1 inhib	Vif imaging
Cc1ccnc(NC(=O)c2oc3ccccc3c2C)c1	-	-	-	-
O=C(c1ccc(-c2ccc(Cl)cc2Cl)o1)N1CCOCC1	56	60	-	-
CCN(CC)C(=O)c1cn(-c2ccccc2)nc1-c1ccc2c(c1)OCCO2	-	-	-	-
COc1cccc(C=O)c1OCCCOc1cccc2cccnc12	?	53.4	-	-
C[C@H]1CN([C@@H](C)CO)C(=O)c2cc(C3=CCCC3)cnc2O[C@H]1CN(C)C(=O)c1ccc(F)cc1	-	.	.	.
CCC(C)n1c(-c2cccs2)nc2nc3ccccc3nc21 (configuration not stated)	-	-	-	68
CCOC(=O)N1CCN(S(=O)(=O)c2cc(Cl)c(OC)cc2Cl)CC1	-	70	-	-
CN1CCSc2ccc(C(=O)Nc3cccc(F)c3)cc21	50.5	159.8	-	-
Cc1c(Cc2ccccc2)sc(/N=C/c2ccc3ccccc3c2)c1C(N)=O	.	.	.	-
Cc1n[nH]c(C)c1S(=O)(=O)N(CC(=O)N1CCc2ccccc21)c1ccc(C(C)C)cc1	-	75.0	-	-
c1ccc(CSc2nnc(-c3c[nH]c4ccccc34)o2)cc1	53.4	?	-	-
COC(=O)c1ccc2nc(NC(=O)C3CCCCC3)sc2c1	.	-	-	-
Cc1ccc(NC(=O)CCc2c(C)nn(-c3ccc(N4CCOCC4)nn3)c2C)cc1	-	-	-	-
O=C(CSc1ncnc2sccc12)N1CCCCC1	72	.	.	-
Cc1c(-c2ccc(Cl)cc2)[n+](=O)c2c(n1[O-])CCCC2	.	-	-	-
C[C@@H]1CCCCO[C@@H](CN(C)Cc2ccc(C(=O)O)cc2)[C@H](C)CN([C@@H](C)CO)C(=O)c2cc(NC(=O)c3ccccc3)ccc2O1	-	.	.	.
CCCc1cn(CC[C@@H]2CC[C@H](NC(=O)C3CC3)[C@@H](CO)O2)nn1	-	.	.	.
Cc1nc2ccccc2n1/N=C/c1ccc([N+](=O)[O-])o1	.	77	-	-
Cn1c(=O)c2c(nc(NCCNC(=O)c3ccco3)n2Cc2ccc(Cl)cc2Cl)n(C)c1=O	-	-	-	.
CN(C)CCCN(C(=O)/C=C/c1cccs1)c1nc2c(F)cccc2s1	.	-	-	-
CC(=O)Nc1ccc(C(=O)COC(=O)c2ccco2)c(F)c1	44	.	.	-
Nc1nc(SCc2ccccc2)[nH]c(=O)c1-c1ccccc1	45	-	-	-
Cc1cccc2sc(N(CCN(C)C)C(=O)/C=C/c3cccs3)nc12	.	78.3	-	-
Cc1ccc(OCCOCCOc2cccc3cccnc23)c(Br)c1	.	76.6	-	-
O=C(C[C@@H]1CC[C@@H]2[C@H](COC[C@H](O)CN2C(=O)c2ccncc2)O1)NC1Cc2ccccc2C1	-	.	.	.
SMILES	esBAF inh	HSF-1 act	HSF1 inhib	Vif imaging
COc1c(OC(C)=O)ccc(/C=C/c2ccc3ccccc3n2)c1[N+](=O)[O-]	-	64.7	-	-
CCCNC(=O)Nc1ccc2c(c1)OC[C@H](C)N(Cc1ccc(-c3ccccn3)cc1)C[C@H](C)[C@H](OC)CN(C)C2=O	-	.	.	.
C[C@@H]1CN([C@H](C)CO)C(=O)Cc2cc(NC(=O)NC3CCCCC3)ccc2O[C@@H]1CN(C)Cc1ccc(Oc2ccccc2)cc1	-	.	.	.
Cn1c(/C(C#N)=C(\O)c2ccc(Br)s2)nc2ccccc21	47	-	-	-
O=C(NC(=S)NC1CCCCC1)c1ccc(F)cc1	60	-	-	-
Cc1cccc(NC(=O)/C(C#N)=C/c2ccc[nH]2)c1C	49	-	-	-
COc1ccc(CN(C)C[C@H]2Oc3c(NC(=O)Nc4c(C)noc4C)cccc3C(=O)N([C@@H](C)CO)C[C@@H]2C)cc1	-	.	.	.
COc1ccc(-c2ccnc(-c3ccc(O)cc3)n2)cc1	.	-	-	-

Screens deposited in PubChem by Broad Institute.
